# Source: PubChem BioAssay (NCI)
# Several values for one entry are separate records, joined by “and”; a condition that tells them apart may be missing. Identical values can stand only once. Compounds without any hit were thinned out: in the full panel of roughly 83,000, 20% have a hit.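 Note: values are percent growth. 100 is the growth of untreated cells, values between 100 and 0 indicate rising inhibition; between -100 and 0 indicates cell death.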 Activity calls are given as the source filed them. How the source made its calls: active means growth percent below 10; inactive means the rest.
# Key:
# Assay in all cases: NCI-60 one-dose screen, 48 h (100 = growth as untreated, 0 = no growth, -100 = all killed)
# Settings in all cases: 10 µM unless noted
# MOLT-4 leukemia = system: MOLT-4 leukemia
# SR leukemia = system: SR leukemia
# RPMI-8226 leukemia = system: RPMI-8226 leukemia
# OVCAR-8 ovarian = system: OVCAR-8 ovarian
# OVCAR-5 ovarian = system: OVCAR-5 ovarian
# SK-OV-3 ovarian = system: SK-OV-3 ovarian
# IGROV1 ovarian = system: IGROV1 ovarian
# HS 578T breast = system: HS 578T breast
# NCI/ADR-RES ovarian = system: NCI/ADR-RES ovarian
# T-47D breast = system: T-47D breast
# BT-549 breast = system: BT-549 breast
# MDA-MB-435 melanoma = system: MDA-MB-435 melanoma
# SW-620 colon = system: SW-620 colon
# MCF7 breast = system: MCF7 breast
# HCT-116 colon = system: HCT-116 colon
# HCC-2998 colon = system: HCC-2998 colon
# KM12 colon = system: KM12 colon
# OVCAR-4 ovarian = system: OVCAR-4 ovarian
# OVCAR-3 ovarian = system: OVCAR-3 ovarian
Compound,growth (MOLT-4 leukemia),growth (SR leukemia),growth (RPMI-8226 leukemia),growth (OVCAR-8 ovarian),growth (OVCAR-5 ovarian),growth (SK-OV-3 ovarian),growth (IGROV1 ovarian),growth (HS 578T breast),growth (NCI/ADR-RES ovarian),growth (T-47D breast),growth (BT-549 breast),growth (MDA-MB-435 melanoma),growth (SW-620 colon),growth (MCF7 breast),growth (HCT-116 colon),growth (HCC-2998 colon),growth (KM12 colon),growth (OVCAR-4 ovarian),growth (OVCAR-3 ovarian)
CN1CCc2cc3c(cc2C1O)OCO3 (stereo not given),111% (inactive),101% (inactive),94.4% (inactive),102% (inactive) and 109% (inactive),94.6% (inactive) and 94.1% (inactive),97.9% (inactive) and 105% (inactive),117% (inactive) and 108% (inactive),55.3% (inactive) and 103% (inactive),95.9% (inactive) and 107% (inactive),69.3% (inactive) and 102% (inactive),-78.9% (active) and 100% (inactive),37.8% (inactive) and 102% (inactive),96.1% (inactive) and 100% (inactive),79.5% (inactive) and 94.6% (inactive),104% (inactive) and 101% (inactive),102% (inactive) and 108% (inactive),57.8% (inactive) and 103% (inactive),–,–
CCN1C(=O)CC(=O)N(CC)C1=S,109% (inactive),101% (inactive),104% (inactive),109% (inactive),–,99.7% (inactive),98.5% (inactive),102% (inactive),73.9% (inactive),98.1% (inactive),94.5% (inactive),105% (inactive),108% (inactive),100% (inactive),93.8% (inactive),–,106% (inactive),89.9% (inactive),112% (inactive)
Oc1ccccc1C=NCCN=Cc1ccccc1O.[Fe],30.7% (inactive),73.2% (inactive),88.6% (inactive),84.7% (inactive),–,101% (inactive),71.2% (inactive),77.3% (inactive),104% (inactive),97.7% (inactive),110% (inactive),31.1% (inactive),66.1% (inactive),70.4% (inactive),–,111% (inactive),93% (inactive),117% (inactive),–
CC/C(Cc1ccccc1)=C(\c1ccc(OCCN2CCCC2)cc1)c1ccc(OC(=O)NCc2ccccc2)cc1,11.7% (inactive),-28.2% (active),-6.25% (active),62.2% (inactive),–,91.9% (inactive),40% (inactive),69.5% (inactive),88.1% (inactive),21.2% (inactive),77.9% (inactive),53.6% (inactive),-44.1% (active),-11.1% (active),-34.2% (active),83.1% (inactive),45.7% (inactive),59.9% (inactive),78.4% (inactive)
C=C[Se]CC(=O)/C=C/c1ccccc1,79.5% (inactive),58.7% (inactive),93.2% (inactive),59.5% (inactive),89.9% (inactive),53% (inactive),104% (inactive),66.1% (inactive),87.9% (inactive),82.3% (inactive),108% (inactive),83.7% (inactive),87.9% (inactive),87.2% (inactive),56.1% (inactive),85.4% (inactive),26.6% (inactive),–,–
CC(=O)C(N)Cc1ccccc1 (stereo not given),101% (inactive),93.7% (inactive),79.6% (inactive),91.8% (inactive),105% (inactive),83.1% (inactive),107% (inactive),–,99.4% (inactive),78.3% (inactive),96% (inactive),102% (inactive),–,93.6% (inactive),86.3% (inactive),96.3% (inactive),106% (inactive),–,114% (inactive)
COC(=O)CCP(CCC(=O)OC)c1ccccc1,113% (inactive),106% (inactive),113% (inactive),105% (inactive),–,101% (inactive),110% (inactive),114% (inactive),106% (inactive),112% (inactive),90% (inactive),97.2% (inactive),105% (inactive),97.6% (inactive),97.6% (inactive),104% (inactive),111% (inactive),103% (inactive),107% (inactive)
CC[C@H](C)[C@H](NC(=O)CN(C)C)C(=O)N(C)[C@H](C[C@@H](OC(C)=O)c1nc(C(=O)NC23C4C5C2C2C3C4C52C(=O)OC)cs1)C(C)C (stereo not given in full),11% (inactive),10.4% (inactive),20.1% (inactive),21.6% (inactive),–,35.1% (inactive),36.3% (inactive),19.8% (inactive),63.7% (inactive),62.9% (inactive),4.22% (active),-59.9% (active),25.9% (inactive),21.6% (inactive),-2.36% (active),18.5% (inactive),13.2% (inactive),48.7% (inactive),-34% (active)
C/C=C(/C)C(=O)O[C@H]1CC[C@@]2(C)[C@@H]3CC[C@H]4[C@]5(O)C[C@H](O)[C@@]6(O)[C@@H](CN7C[C@@H](C)CC[C@H]7[C@@]6(C)O)[C@]5(O)C[C@@]42O[C@@]13O,112% (inactive),97.4% (inactive),113% (inactive),91.9% (inactive),103% (inactive),118% (inactive),49.3% (inactive),116% (inactive),111% (inactive),118% (inactive),–,108% (inactive),111% (inactive),98.3% (inactive),47.5% (inactive),137% (inactive),122% (inactive),–,120% (inactive)
CCOC(=O)P(=O)(OCC)OCC,100% (inactive),92.5% (inactive),112% (inactive),101% (inactive),112% (inactive),98.3% (inactive),89.5% (inactive),109% (inactive),109% (inactive),108% (inactive),–,120% (inactive),106% (inactive),106% (inactive),111% (inactive),106% (inactive),113% (inactive),–,113% (inactive)
CO[C@@H]([CH2][Hg][O]C(=O)c1ccccc1)[C@@H]([CH2][Hg][O]C(=O)c1ccccc1)OC,27.4% (inactive),50.2% (inactive),92.2% (inactive),83.8% (inactive),–,73.2% (inactive),96.4% (inactive),113% (inactive),105% (inactive),87.7% (inactive),110% (inactive),104% (inactive),66.1% (inactive),46.4% (inactive),-60.5% (active),–,101% (inactive),93.8% (inactive),-92.8% (active)
O=C(NC1=NCC[Se]1)c1ccccc1O,30.3% (inactive),19% (inactive),64.8% (inactive),47.4% (inactive),53.3% (inactive),135% (inactive),-8.34% (active),35.5% (inactive),21.5% (inactive),79.4% (inactive),82.1% (inactive),48.3% (inactive),–,51.4% (inactive),–,–,71.5% (inactive),–,69.8% (inactive)
Cn1cc(-c2csc(-c3cn(CCCCN4CCOCC4)c4ccc(F)cc34)n2)c2cccnc21,46.7% (inactive),37% (inactive),49% (inactive),81.3% (inactive),–,84% (inactive),65.4% (inactive),41.1% (inactive),76.8% (inactive),76.9% (inactive),65.3% (inactive),38.1% (inactive),19.7% (inactive),78.4% (inactive),83% (inactive),92.4% (inactive),52.5% (inactive),84.5% (inactive),90% (inactive)
CC(=O)c1cccc(S(=O)(=O)F)c1,112% (inactive),76.1% (inactive),101% (inactive),106% (inactive),–,109% (inactive),103% (inactive),96.4% (inactive),96.9% (inactive),110% (inactive),88.8% (inactive),97.8% (inactive),105% (inactive),96.8% (inactive),92.1% (inactive),95.2% (inactive),105% (inactive),114% (inactive),117% (inactive)
CO/N=C1\CC[C@]2(C)[C@H]3CC[C@]4(C)C(=O)CC[C@H]4[C@@H]3C[C@@H]3SC(N)=N[C@@]32C1,86.1% (inactive),71.8% (inactive),93.2% (inactive),105% (inactive),–,122% (inactive),101% (inactive),102% (inactive),99.6% (inactive),84.4% (inactive),106% (inactive),91.5% (inactive),–,89.1% (inactive),87.2% (inactive),103% (inactive),97.7% (inactive),90.9% (inactive),85.5% (inactive)
Oc1cc(N2CC2)c(O)cc1N1CC1,9.13% (active),21.6% (inactive),2.53% (active),11.2% (inactive),–,2.44% (active),-38.3% (active),-17.4% (active),1.01% (active),19.2% (inactive),30% (inactive),0.0051% (active),–,-30.3% (active),–,-55.2% (active),-52.7% (active),18% (inactive),–
CC(Oc1ccc(-c2ccccc2)cc1)C(=O)O (stereo not given),104% (inactive),106% (inactive),101% (inactive),103% (inactive),–,105% (inactive),103% (inactive),110% (inactive),104% (inactive),98.4% (inactive),106% (inactive),102% (inactive),102% (inactive),103% (inactive),98.5% (inactive),–,107% (inactive),101% (inactive),111% (inactive)
CC1(C)C2CCC1(CS(=O)(=O)O)C(=O)C2 (stereo not given),112% (inactive) and 110% (inactive),105% (inactive) and 117% (inactive),91.4% (inactive),99.7% (inactive) and 103% (inactive),91.9% (inactive) and 101% (inactive),98.4% (inactive) and 115% (inactive),86.8% (inactive) and 115% (inactive),–,104% (inactive) and 112% (inactive),87.1% (inactive) and 115% (inactive),95.3% (inactive) and 94.8% (inactive),96.1% (inactive) and 105% (inactive),99% (inactive) and 111% (inactive),101% (inactive) and 112% (inactive),97.9% (inactive) and 101% (inactive),92.2% (inactive) and 133% (inactive),101% (inactive) and 104% (inactive),–,102% (inactive) and 114% (inactive)
